High-throughput results: PubChem BioAssay, several laboratories
ADAM17 inh: inhibits human ADAM17. inhibition, % at 6.95 µM. AID 720648. recombinant ADAM17, EDANS/DABCYL FRET peptide cleavage. 0.83% of 370,000 active;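 active = inhibition above the mean of compounds lying between control limits plus 3 SD, set per campaign, cut at about 8.5% in these data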;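 also: 0% = DMSO-only wells as the low control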
sPLA2-III inh: Inhibits HGIII-sPLA2 liposome hydrolysis, primary screen; Q9NZ20; QFRET BODIPY PC-A2 liposome hydrolysis, fluorescence; inhibition, % at 12.2 µM; 0.56% of 370,000 active; AID 743126;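 active = inhibition above mean plus 3 SD of compounds lying within the high and low control bounds, cut at about 19% in these data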;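 also: 0% = median of test compound wells and 100% = no enzyme DMSO wells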
Target sequence (Q9NZ20 whole entry, looked up): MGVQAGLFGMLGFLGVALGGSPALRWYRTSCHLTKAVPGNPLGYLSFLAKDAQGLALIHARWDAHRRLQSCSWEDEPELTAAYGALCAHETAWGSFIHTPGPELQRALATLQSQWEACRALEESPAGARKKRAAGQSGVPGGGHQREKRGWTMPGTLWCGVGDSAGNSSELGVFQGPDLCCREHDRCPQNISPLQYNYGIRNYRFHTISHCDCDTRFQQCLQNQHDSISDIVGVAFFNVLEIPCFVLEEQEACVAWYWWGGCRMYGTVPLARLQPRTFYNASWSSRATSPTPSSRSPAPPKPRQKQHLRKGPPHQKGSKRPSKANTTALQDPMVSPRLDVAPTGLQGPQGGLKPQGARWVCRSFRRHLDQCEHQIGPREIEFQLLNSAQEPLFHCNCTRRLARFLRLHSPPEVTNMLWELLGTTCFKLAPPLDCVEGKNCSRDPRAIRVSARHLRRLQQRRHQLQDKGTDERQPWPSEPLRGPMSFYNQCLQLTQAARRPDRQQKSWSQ
KLK7 zymogen act: proKLK7 (human) activation, primary screen; 0.9% of 370,000 active; purified proKLK7, EDANS-DABCYL substrate fluorescence; 100% is mature enzyme control, 0% vehicle; activation, % at 7 µM;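 active = activation above the mean of all tested compounds plus 3 SD, computed per campaign excluding outliers beyond control limits, cut at about 13% in these data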
NRP1-CendR mod: modulators of CendR peptide binding to human neuropilin-1; inhibition, % at 25 µM; FAM-RPARPAR peptide binding to NRP-1, fluorescence polarization; 0.85% of 360,000 active; AID 602438; O14786;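 active = inhibition or corrected inhibition above about 18%, plus a signal ratio from 0.5 to 1.5, limit read from the data, passing the limit was not always enough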
ADAM10 inh: ADAM10 inhibition, QFRET primary screen | recombinant ADAM10, EDANS/DABCYL FRET peptide cleavage, 3 h | 0.62% of 370,000 active | O14672 | inhibition, % at 7 µM;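 active = inhibition above a per-campaign cutoff equal to the mean of compounds falling between control-based bounds plus 3 SD, cut at about 20% in these data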;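 also: 0% = DMSO wells while the 100% control is not disclosed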
* marks the source's active call; other numbers are inactive results. This is a sample that favours compounds with a hit; in the whole collection about 3.4% have one here.

Results for CCOC(=O)c1[nH]c(C)c(C(=O)NCC2CCCO2)c1C (stereo unspecified) ?
ADAM17 inh: -3; sPLA2-III inh: 6; KLK7 zymogen act: 0; NRP1-CendR mod: 22*; ADAM10 inh: -10

Results for COc1cc(CN(CC2CCCO2)C(=O)c2cccs2)cc(OC)c1OC (stereo unspecified) ?
ADAM17 inh: -2; sPLA2-III inh: 3; KLK7 zymogen act: 0; NRP1-CendR mod: 26*; ADAM10 inh: -10

Results for CCOC(=O)[C@@]12CCCC=C1N(CCc1ccc(Cl)cc1)C(=O)[C@H]2CC(=O)NCc1ccc(C)o1 ?
ADAM17 inh: 4; sPLA2-III inh: -17; KLK7 zymogen act: 0; ADAM10 inh: 6

How did Cc1ccc(S(=O)(=O)Oc2ccccc2[N+](=O)[O-])cc1 do in these assays?
ADAM17 inh: 0; sPLA2-III inh: -8; KLK7 zymogen act: 0; NRP1-CendR mod: 20*; ADAM10 inh: 6

How did CCCCCCCCCCCCN1CCSCCS1(=O)=O do in these assays?
ADAM17 inh: -1; sPLA2-III inh: 12; KLK7 zymogen act: 0; ADAM10 inh: -7

What do the screens show for `CCN(CC(=O)NCc1ccc(Cl)cc1)C(=O)/C=C/c1cc(OC)c(OC)c(OC)c1`?
ADAM17 inh: -35; sPLA2-III inh: -5; KLK7 zymogen act: 2; NRP1-CendR mod: 10; ADAM10 inh: -96

What do the screens show for `O=C(c1ncn(Cc2ccccc2)c1C(=O)N1CCc2ccccc2C1)N1CCc2ccccc2C1`?
ADAM17 inh: -2; sPLA2-III inh: -1; KLK7 zymogen act: 0; NRP1-CendR mod: 30*; ADAM10 inh: -8

What do the screens show for `Nc1nc2ncc(CNc3ccc(C(=O)N[C@@H](CCC(=O)O)C(=O)O)cc3)nc2c(=O)[nH]1`?
ADAM17 inh: -155; sPLA2-III inh: 7; KLK7 zymogen act: -6; NRP1-CendR mod: -18; ADAM10 inh: inactive

What do the screens show for `Cc1cc(NC(=O)Nc2cc(Cl)ccc2C)no1`?
ADAM17 inh: -1; sPLA2-III inh: -4; KLK7 zymogen act: 0; NRP1-CendR mod: 20*; ADAM10 inh: -1

What do the screens show for `Cc1ccc([N+](=O)[O-])cc1N`?
ADAM17 inh: 2; sPLA2-III inh: 5; KLK7 zymogen act: -2; NRP1-CendR mod: 5; ADAM10 inh: 6

Results for CCOc1ccc(S(=O)(=O)Nc2ccc(C(=O)N/N=C(\C)c3ccc(-n4ccnc4)cc3)cc2)cc1 ?
ADAM17 inh: 9.0*; sPLA2-III inh: -28; KLK7 zymogen act: 0; NRP1-CendR mod: 3; ADAM10 inh: 11

Results for Cc1oc2ccc(OCC(N)=O)cc2c1C(=O)OC(C)C ?
ADAM17 inh: -1; sPLA2-III inh: -3; KLK7 zymogen act: 0; NRP1-CendR mod: 28*; ADAM10 inh: 3

What do the screens show for `COc1cc(NS(=O)(=O)c2ccc(C)c(C)c2)c(OC)cc1Cl`?
ADAM17 inh: 4; sPLA2-III inh: -21; KLK7 zymogen act: 0; NRP1-CendR mod: 27*; ADAM10 inh: 8

Results for CCOc1ccc(/C=C/C(=O)N(CC)CC(=O)Nc2ccc3c(c2)OCCO3)cc1OC ?
ADAM17 inh: -26; sPLA2-III inh: 2; KLK7 zymogen act: 0; NRP1-CendR mod: -16; ADAM10 inh: -101

Results for CC(C)(C)OC(=O)N[C@H](C(=O)OC(C)(C)C)c1ccccc1 ?
ADAM17 inh: 0; sPLA2-III inh: 1; KLK7 zymogen act: 0; NRP1-CendR mod: 36*; ADAM10 inh: -7

How did COCCCN1C(=O)[C@H](CC(=O)NCc2cccs2)[C@]2(C(=O)OC)CCCCC=C12 do in these assays?
ADAM17 inh: 0; sPLA2-III inh: -4; KLK7 zymogen act: 0; ADAM10 inh: 4

What do the screens show for `CCCCNC(=O)O[C@H]1CC[C@@]23CCCN2C(=O)CCC[C@H]3[C@H]1CCC`?
ADAM17 inh: -8; sPLA2-III inh: 16; ADAM10 inh: -2

Results for O=C(/C=C/CCc1ccc2c(c1)OCO2)N1CCCCC1 ?
ADAM17 inh: 0; sPLA2-III inh: 0; KLK7 zymogen act: -1; NRP1-CendR mod: 23*; ADAM10 inh: -12

How did NCCCC[C@H]1CNC(=O)C(=O)N1CC1CCCCC1 do in these assays?
ADAM17 inh: -6; sPLA2-III inh: 6; KLK7 zymogen act: 1; NRP1-CendR mod: 18*; ADAM10 inh: -12

What do the screens show for `CC(C)CN1C(=O)[C@]2(CC(=O)N(C)C2c2ccccc2)c2cc(-n3cc(CCCC#N)nn3)ccc21` (stereo partly specified)?
ADAM17 inh: 0; sPLA2-III inh: 8; KLK7 zymogen act: 0; ADAM10 inh: -7

Results for COc1ccccc1Nc1ccc2c(O)cc(S(=O)(=O)O)cc2c1 ?
ADAM17 inh: -14; sPLA2-III inh: 2; KLK7 zymogen act: -5; NRP1-CendR mod: 71*; ADAM10 inh: -66

Results for CN(Cc1ccc(Cl)cc1)C(C(=O)NC1CCCCC1)c1cc2ccccc2o1 (stereo unspecified) ?
ADAM17 inh: -6; sPLA2-III inh: 8; KLK7 zymogen act: 1; NRP1-CendR mod: -3; ADAM10 inh: -12

What do the screens show for `O=C(NCCN1CCOCC1)C12CC3CC(C1)CC(c1ccccc1)(C3)C2`?
ADAM17 inh: -3; sPLA2-III inh: -1; KLK7 zymogen act: 0; NRP1-CendR mod: 44*; ADAM10 inh: -2

Results for C[C@H]1[C@@H](NC(=O)c2cccc(C(F)(F)F)c2)CC[C@@]23CCCN2C(=O)CCC[C@@H]13 ?
ADAM17 inh: -2; sPLA2-III inh: -5; ADAM10 inh: -3

What do the screens show for `CC1(C)CC2CC(C)(CN2S(=O)(=O)c2ccc(C(=O)Nc3cc(S(=O)(=O)N4CCOCC4)ccc3Cl)cc2)C1` (stereo unspecified)?
ADAM17 inh: 2; sPLA2-III inh: -16; KLK7 zymogen act: 0; NRP1-CendR mod: 12; ADAM10 inh: 1

What do the screens show for `CC(=O)c1ccc(Sc2ccccc2)c([N+](=O)[O-])c1`?
ADAM17 inh: 3; sPLA2-III inh: -3; KLK7 zymogen act: 0; NRP1-CendR mod: -1; ADAM10 inh: 5

How did CCO[C@@H]1OC(C(=O)NC2CC2)=C[C@H](C(C)(C)C)[C@H]1CCCO do in these assays?
ADAM17 inh: -2; sPLA2-III inh: 4; KLK7 zymogen act: 0; NRP1-CendR mod: 23*; ADAM10 inh: -5

What do the screens show for `CCN(c1cccc(C)c1)S(=O)(=O)c1ccc2c3c(cccc13)C(=O)N2`?
ADAM17 inh: -7; sPLA2-III inh: -28; KLK7 zymogen act: -1; NRP1-CendR mod: 1; ADAM10 inh: -15

What do the screens show for `O=C(C(=O)N1CCN(C(=O)C2CCCC2)CC1)c1cccc(C(F)(F)F)c1`?
ADAM17 inh: 2; sPLA2-III inh: 1; KLK7 zymogen act: 0; ADAM10 inh: 6

How did CC(C)N(Cc1cn(Cc2ccccc2)nn1)S(=O)(=O)c1ccccc1Br do in these assays?
ADAM17 inh: -1; sPLA2-III inh: -3; KLK7 zymogen act: 0; ADAM10 inh: 5

What do the screens show for `Oc1cc2ccccc2cc1-c1n[nH]c(=S)n1Cc1ccco1`?
ADAM17 inh: -22; sPLA2-III inh: -1; KLK7 zymogen act: -25; NRP1-CendR mod: 21*; ADAM10 inh: -73

What do the screens show for `Cc1ccc(Cl)cc1C1=CC(=O)C[C@H](c2ccc(F)cc2)C1`?
ADAM17 inh: 0; sPLA2-III inh: -1; KLK7 zymogen act: 0; NRP1-CendR mod: 27*; ADAM10 inh: 4
